This note sets out measurements from PubChem BioAssay.

Active and inactive are the calls of the source. Unless noted, the rule behind the calls is not given here.

Assay [1] relates to Wnt5a (protein binding on small-molecule microarray). The assay can be described thus: Wnt5a binders on small-molecule microarray, primary screen, biophysical, 635/667 nm fluorescence (AID 1142).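 Note: fluorescence read at 667 nm with signal to noise per printed feature.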 As to conditions: 635 nm fluorescence, higher = more signal.
Assay [2] is described as follows: cell viability in Huh7 cells, primary screen, cytotoxicity control for HCV replication inhibitor project, CellTiter-Glo luminescence, basal, 48 h (AID 1143).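 Note: Huh7 hepatoma cells carrying a hepatitis C replication reporter with no stimulus; test concentration not given here.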 The conditions noted are these: Huh7 HCV replicon, higher = more signal, called active from +8 up or from −8 down.
Assay [3] in a line: P. aeruginosa biofilm formation inhibitors, primary screen, PAO1 strain, BacTiter-Glo luminescence, LB-PBS (AID 1144). As to conditions: 12 h, higher = more signal.
The nature of assay [4]: CREB reporter modulators without forskolin, primary screen, cell-based, PC12, CRE-LacZ reporter, unstimulated (AID 1145). As to conditions: no forskolin, luminescence, 4.5 h, higher = more signal, called active from +8 up or from −8 down.
A short description of assay [5]: CREB reporter modulators under forskolin, primary screen, cell-based, PC12, CRE-LacZ reporter, forskolin-stimulated (AID 1146).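 Note: PC12 cells with 6xCRE LacZ reporter stimulated by forskolin 10 µM; beta-galactosidase reporter signal reflecting CREB driven transcription.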 As to conditions: luminescence, 4.5 h, higher = more signal, called active from +8 up or from −8 down.
Assay [6] concerns the target Streptavidin (Streptomyces avidinii) (UniProt P22629). The assay can be described thus: streptavidin binders on small-molecule microarray, primary screen, artefact control for SMM compound annotation, biophysical, 635/667 nm fluorescence (AID 1147).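 Note: signal reflects streptavidin binding to arrayed compounds as a control protein.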 The conditions noted are these: streptavidin binding, higher = more signal.
A short description of assay [7]: small-molecule binders of probe aInhba, primary screen, biochemical, small-molecule microarray, 635/667 nm fluorescence (AID 1148).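 Note: score merges 667nm spot fluorescence with signal-to-noise for antibody binding to printed compounds.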 The conditions noted are these: higher = more signal.
Assay [8] addresses Torsin-1A (Homo sapiens) (UniProt O14656). The assay can be described thus: torsin A binders from cell lysate, primary screen, small-molecule microarray, wild-type, 635/667 nm (AID 1149). As to conditions: COS7 hTOR1A-WT lysate, 635 nm fluorescence, higher = more signal.
For assay [9] the target is unchanged. Description: small-molecule binders of mutant TOR1A in lysate, primary screen, cell lysate, small-molecule microarray, COS7 lysate, 635/667 nm fluorescence (AID 1150).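 Note: score pools 667 nm emission and signal to noise measuring lysate protein binding.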 As to conditions: COS7 hTOR1A mutant lysate, 635 nm fluorescence, higher = more signal.
Assay [10] concerns Sonic hedgehog protein (Shh). Description: small-molecule binders of Shh protein, primary screen, biochemical, small-molecule microarray, 635/667 nm fluorescence (AID 1151).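 Note: Shh protein binding to compounds spotted on small-molecule microarray slides; score combines spot fluorescence intensity with signal-to-noise across triplicate slides.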 The conditions noted are these: small-molecule microarray binding, 635 nm fluorescence; higher = more signal.
The nature of assay [11]: E. coli DRC41 culture turbidity changes, primary screen, E. coli filamentation inducer project, strain DRC41, OD650, 48 h (AID 1152).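 Note: E. coli MC1000 strain DRC41 lacking acrAB efflux pump and sulA.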 As to conditions: E. coli DRC41 (acrAB sulA), higher = more signal, called active from +8 up or from −8 down.
Assay [12] in a line: small-molecule binders of probe aLefty1, primary screen, biochemical, small-molecule microarray, 635/667 nm fluorescence (AID 1153).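 Note: score merges spot fluorescence with signal-to-noise ratio from the scanned slide images.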 As to conditions: higher = more signal.
A short description of assay [13]: PSAC antagonists in infected red cells, primary screen, cell-based, P. falciparum Indochina, OD700, 1 h (AID 1154). The conditions noted are these: P. falciparum Indochina infected RBC osmotic lysis, higher = more signal, called active from +8 up or from −8 down.
The nature of assay [14]: PSAC antagonists in infected red cells, primary screen, cell-based, P. falciparum Indochina, OD700, 2 h (AID 1155).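 Note: lysis reports solute entry through the parasite surface anion channel PSAC; channel blockers reduce lysis of infected cells.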 The conditions noted are these: P. falciparum Indochina infected erythrocytes, osmotic lysis OD700; higher = more signal, called active from +8 up or from −8 down.
Assay [15] can be described thus: osmotic lysis modulators in infected erythrocytes, primary screen, PSAC antagonist project, cell-based, P. falciparum Indochina, OD700, 3 h (AID 1156). The conditions noted are these: higher = more signal, called active from +8 up or from −8 down.
A short description of assay [16]: PSAC antagonists in infected red cells, primary screen, cell-based, P. falciparum Indochina, OD700, 18 h (AID 1157). As to conditions: P. falciparum Indochina infected erythrocytes, osmotic lysis OD700, 18 h; higher = more signal, called active from +8 up or from −8 down.
A short description of assay [17]: modulators of S6 phosphorylation in cells, primary screen, cell-based, A549, cytoblot, luminescence, serum-stimulated (AID 1158).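 Note: serum-stimulated A549 lung adenocarcinoma cells; signal is phosphorylated S6 detected by cytoblot immunostaining with HRP secondary.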 The conditions noted are these: A549 phospho-S6 cytoblot, 5 h, higher = more signal.
Assay [18] deals with NADPH oxidase 2 (Homo sapiens) (UniProt P04839). Description: NOX2-dependent H2O2 signal modulators, primary screen, NOX inhibitor project, cell-based, HEK293-NOX2, PMA-stimulated, Amplex Red fluorescence (AID 1159). Note: test concentration not given here. The conditions noted are these: 45 min, higher = more signal, called active from +8 up or from −8 down.
NADPH oxidase 2 (Homo sapiens), sequence (P04839 whole entry, looked up): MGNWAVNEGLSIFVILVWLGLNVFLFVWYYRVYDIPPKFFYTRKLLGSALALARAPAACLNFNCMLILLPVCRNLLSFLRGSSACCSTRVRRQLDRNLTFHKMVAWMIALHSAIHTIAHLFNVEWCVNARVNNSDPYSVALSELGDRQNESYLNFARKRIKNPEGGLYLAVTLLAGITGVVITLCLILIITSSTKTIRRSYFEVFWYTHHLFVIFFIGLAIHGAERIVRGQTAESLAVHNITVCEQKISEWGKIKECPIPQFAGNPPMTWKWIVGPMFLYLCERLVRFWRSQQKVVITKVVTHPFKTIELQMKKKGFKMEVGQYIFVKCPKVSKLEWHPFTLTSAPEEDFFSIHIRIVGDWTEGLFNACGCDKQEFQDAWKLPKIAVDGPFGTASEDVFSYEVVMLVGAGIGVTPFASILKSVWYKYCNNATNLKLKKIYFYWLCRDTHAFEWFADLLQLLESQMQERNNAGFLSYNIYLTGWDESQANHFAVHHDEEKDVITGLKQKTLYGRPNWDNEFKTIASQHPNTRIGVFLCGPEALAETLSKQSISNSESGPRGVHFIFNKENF
Assay [19] concerns the target NADPH oxidase 4 (Homo sapiens) (UniProt Q9NPH5). The assay can be described thus: NOX4-dependent H2O2 signal modulators, primary screen, NOX inhibitor project, cell-based, HEK293-NOX4, tetracycline-induced, Amplex Red fluorescence (AID 1160). The conditions noted are these: 45 min, higher = more signal, called active from +8 up or from −8 down.
Assay [20] addresses NADPH oxidase 5 (Homo sapiens) (UniProt Q96PH1). The assay can be described thus: NOX5-dependent H2O2 signal modulators, primary screen, NOX inhibitor project, cell-based, HEK293-NOX5, Amplex Red fluorescence (AID 1161). The conditions noted are these: HEK293-NOX5, ionomycin, 45 min, higher = more signal.

NADPH oxidase 5 (Homo sapiens), sequence (Q96PH1 whole entry, looked up): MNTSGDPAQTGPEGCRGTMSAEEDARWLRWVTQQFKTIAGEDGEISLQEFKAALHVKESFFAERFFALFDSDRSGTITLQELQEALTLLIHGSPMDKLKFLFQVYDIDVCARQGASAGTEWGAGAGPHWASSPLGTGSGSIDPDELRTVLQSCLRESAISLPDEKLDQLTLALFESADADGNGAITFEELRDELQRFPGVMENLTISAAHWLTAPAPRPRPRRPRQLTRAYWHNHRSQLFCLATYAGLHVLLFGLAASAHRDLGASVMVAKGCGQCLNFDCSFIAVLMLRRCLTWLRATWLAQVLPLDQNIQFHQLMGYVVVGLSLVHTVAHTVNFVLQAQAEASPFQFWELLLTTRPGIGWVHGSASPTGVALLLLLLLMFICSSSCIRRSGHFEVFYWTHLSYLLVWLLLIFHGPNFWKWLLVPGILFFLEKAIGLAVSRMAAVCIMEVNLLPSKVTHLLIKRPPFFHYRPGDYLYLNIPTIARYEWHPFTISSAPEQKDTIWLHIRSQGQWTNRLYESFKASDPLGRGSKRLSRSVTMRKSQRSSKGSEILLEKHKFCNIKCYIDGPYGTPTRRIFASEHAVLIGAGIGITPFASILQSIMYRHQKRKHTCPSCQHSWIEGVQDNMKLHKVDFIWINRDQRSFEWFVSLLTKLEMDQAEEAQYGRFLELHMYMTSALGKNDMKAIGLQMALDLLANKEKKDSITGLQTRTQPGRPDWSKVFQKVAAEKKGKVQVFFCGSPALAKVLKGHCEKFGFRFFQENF
Torsin-1A (Homo sapiens), sequence (O14656 whole entry, looked up): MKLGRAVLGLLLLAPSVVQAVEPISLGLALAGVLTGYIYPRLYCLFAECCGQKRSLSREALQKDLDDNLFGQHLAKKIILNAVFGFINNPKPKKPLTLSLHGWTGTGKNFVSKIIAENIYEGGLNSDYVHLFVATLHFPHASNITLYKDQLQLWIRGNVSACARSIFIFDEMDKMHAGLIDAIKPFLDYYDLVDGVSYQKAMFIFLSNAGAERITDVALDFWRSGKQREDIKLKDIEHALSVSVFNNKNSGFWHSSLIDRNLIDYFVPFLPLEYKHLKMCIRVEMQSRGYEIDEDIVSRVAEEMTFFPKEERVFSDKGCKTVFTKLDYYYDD
NADPH oxidase 4 (Homo sapiens), sequence (Q9NPH5 whole entry, looked up): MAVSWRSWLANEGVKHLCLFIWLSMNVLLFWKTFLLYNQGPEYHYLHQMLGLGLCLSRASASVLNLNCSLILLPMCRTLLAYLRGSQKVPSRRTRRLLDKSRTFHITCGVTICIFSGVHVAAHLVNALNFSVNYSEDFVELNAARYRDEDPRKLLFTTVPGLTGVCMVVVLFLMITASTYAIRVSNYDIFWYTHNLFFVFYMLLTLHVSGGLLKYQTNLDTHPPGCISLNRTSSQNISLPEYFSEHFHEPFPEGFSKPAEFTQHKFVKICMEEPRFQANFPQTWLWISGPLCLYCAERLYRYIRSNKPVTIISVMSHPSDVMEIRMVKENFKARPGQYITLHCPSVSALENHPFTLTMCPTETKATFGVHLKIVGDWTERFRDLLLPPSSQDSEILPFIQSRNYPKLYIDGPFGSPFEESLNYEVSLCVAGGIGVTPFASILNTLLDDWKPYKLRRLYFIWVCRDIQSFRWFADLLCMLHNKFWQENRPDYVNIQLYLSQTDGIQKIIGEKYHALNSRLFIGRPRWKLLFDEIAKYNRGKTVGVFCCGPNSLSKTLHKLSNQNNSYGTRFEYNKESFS
Streptavidin (Streptomyces avidinii), sequence (P22629 whole entry, looked up): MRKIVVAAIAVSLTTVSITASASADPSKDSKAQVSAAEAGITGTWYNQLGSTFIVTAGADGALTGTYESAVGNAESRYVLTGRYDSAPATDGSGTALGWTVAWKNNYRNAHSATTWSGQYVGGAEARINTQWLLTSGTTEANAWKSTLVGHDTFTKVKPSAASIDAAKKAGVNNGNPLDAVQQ

`CCOC(=O)C[C@H]1[C@H](OC(=O)c2ccccc2-c2ccccc2)[C@@H](NC(=O)C2CCCCC2)c2cc(OCCCO)ccc2N1C(=O)Cc1ccc(OC)cc1`: the composite z-score in [1] is 0.0136; in [6], 0.0611; in assay [7], -0.0736; in the assay with Torsin-1A (Homo sapiens) [8], -0.0183; with Torsin-1A (Homo sapiens) [9] it was 0.307; in assay [10], -0.0275. Moreover, the composite z-score in [12] was -0.0547. Besides, the z-score was -0.226 (inactive) in assay [2]; 0.642 (inactive) in [3]; 4.65 (inactive) in [4]; 0.899 (inactive) in assay [5]; -1.13 (inactive) in assay [11]; 1.1 (inactive) in assay [13]. The z-score in assay [14] was 0.664 (inactive); in assay [15], 0.125 (inactive); in [16], 0.256 (inactive); in assay [17], -0.434; in [18], 0.0588 (inactive); in assay [19], 0.979 (inactive). In addition, the z-score in assay [20] was determined as 0.103.

Regarding `Cc1ccc(S[C@]2(C(=O)NCC(F)(F)F)CC(=O)N(C3CCCCC3)[C@@H]2c2ccc(CO)cc2I)cc1`, the composite z-score in assay [1] was -0.0208; in [6], 0.864; in [7], 0.0074; in the assay with Torsin-1A (Homo sapiens) [8], -0.357; with Torsin-1A (Homo sapiens) [9] it was 1.19; in [10], 0.834. The composite z-score in assay [12] is -0.0879. In addition, the z-score was -1.76 (inactive) in assay [2]; 1.13 (inactive) in assay [3]; 0.622 (inactive) in assay [4]; 0.343 (inactive) in assay [5]; 0.439 (inactive) in assay [11]; 4.35 (inactive) in assay [13]. The z-score in assay [14] is 1.29 (inactive); in assay [15], -0.178 (inactive); in assay [16], 0.524 (inactive); in assay [17], -0.283; in assay [18], 1.04 (inactive); in [19] it was 0.661 (inactive). The same molecule came in with a z-score in assay [20] of 2.07.

Take `O=C(CS)NCCCCCCNC(=O)[C@H]1C[C@H]2C(=O)N[C@@H](Cc3ccccc3)C(=O)N2[C@H]1c1ccc(O)cc1`: the composite z-score was 0.491 in assay [1]; -0.513 in assay [6]; -0.162 in assay [7]; 1.08 with Torsin-1A (Homo sapiens) [8]; 0.768 with Torsin-1A (Homo sapiens) [9]; 1.62 in assay [10]. In [12], the composite z-score is -0.54. Moreover, the z-score is 0.167 (inactive) in assay [2]; -0.31 (inactive) in [3]; 0.822 (inactive) in [4]; 0.368 (inactive) in assay [5]; -0.558 (inactive) in [11]; 8.58 (active) in assay [13]. The z-score is 1.21 (inactive) in assay [14]; -0.177 (inactive) in assay [15]; 0.767 (inactive) in assay [16]; -0.0427 in assay [17]; 0.593 (inactive) in assay [18]; -0.0574 (inactive) in assay [19]. In assay [20], this molecule returned a z-score of 1.08.

`COc1cc(OC)c(C(O)C2C=CC3C(=O)N(c4ccccc4)C(=O)C3N2Nc2ccccc2)cc1Br` (stereo not given): the composite z-score is -0.0276 in [1]; 1.24 in assay [6]; 0.0155 in [7]; -0.162 in the assay with Torsin-1A (Homo sapiens) [8]; 0.282 with Torsin-1A (Homo sapiens) [9]; -0.381 in assay [10]. This molecule also yielded a composite z-score in [12] of 0.0834. For the same molecule, the z-score in assay [2] is -1.12 (inactive); in assay [3], -0.415 (inactive); in [4] it was 0.0501 (inactive); in [5], -0.434 (inactive); in assay [11], -0.789 (inactive); in assay [13], 20.2 (active). The z-score in assay [14] is 5.27 (inactive); in assay [15], 0.508 (inactive); in [16] it was 2.03 (inactive); in assay [17], -0.543; in [18], -1.61 (inactive); in [19], -4.38 (inactive). In assay [20], the z-score was -2.38.
